{"source": "PubChem BioAssay (NCATS)", "key": {"[1]": {"biological_target": "Cytochrome P450 1A2 (Homo sapiens) (UniProt P05177)", "sequence (P05177 whole entry, looked up)": "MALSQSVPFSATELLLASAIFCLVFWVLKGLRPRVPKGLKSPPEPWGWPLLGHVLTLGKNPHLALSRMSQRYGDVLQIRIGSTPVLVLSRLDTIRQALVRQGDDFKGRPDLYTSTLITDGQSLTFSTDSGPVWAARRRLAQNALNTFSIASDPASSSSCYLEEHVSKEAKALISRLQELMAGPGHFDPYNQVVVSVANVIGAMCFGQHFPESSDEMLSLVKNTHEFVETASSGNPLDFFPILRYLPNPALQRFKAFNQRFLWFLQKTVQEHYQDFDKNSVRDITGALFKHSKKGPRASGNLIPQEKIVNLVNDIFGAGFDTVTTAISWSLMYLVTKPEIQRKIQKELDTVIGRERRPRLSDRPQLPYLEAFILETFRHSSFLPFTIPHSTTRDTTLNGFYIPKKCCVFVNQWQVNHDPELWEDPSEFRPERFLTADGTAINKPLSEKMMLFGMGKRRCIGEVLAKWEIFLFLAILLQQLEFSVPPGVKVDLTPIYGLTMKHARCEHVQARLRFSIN", "experiment": "p450-cyp1a2 (AID 410; calls by dose curve; further: potency means the concentration at half of the fitted maximal effect)", "how_it_was_run": "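O-Demethylation of luciferin 6' methyl ether by human CYP1A2 is monitored as luciferase luminescence. Substrate sits at Km (100uM); enzyme is 20nM. Values are scaled to 57 uM furafylline as maximal inhibition.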"}, "[2]": {"biological_target": "Glucocorticoid receptor (Homo sapiens) (UniProt P04150)", "sequence (P04150 whole entry, looked up, the tested form may be a part)": "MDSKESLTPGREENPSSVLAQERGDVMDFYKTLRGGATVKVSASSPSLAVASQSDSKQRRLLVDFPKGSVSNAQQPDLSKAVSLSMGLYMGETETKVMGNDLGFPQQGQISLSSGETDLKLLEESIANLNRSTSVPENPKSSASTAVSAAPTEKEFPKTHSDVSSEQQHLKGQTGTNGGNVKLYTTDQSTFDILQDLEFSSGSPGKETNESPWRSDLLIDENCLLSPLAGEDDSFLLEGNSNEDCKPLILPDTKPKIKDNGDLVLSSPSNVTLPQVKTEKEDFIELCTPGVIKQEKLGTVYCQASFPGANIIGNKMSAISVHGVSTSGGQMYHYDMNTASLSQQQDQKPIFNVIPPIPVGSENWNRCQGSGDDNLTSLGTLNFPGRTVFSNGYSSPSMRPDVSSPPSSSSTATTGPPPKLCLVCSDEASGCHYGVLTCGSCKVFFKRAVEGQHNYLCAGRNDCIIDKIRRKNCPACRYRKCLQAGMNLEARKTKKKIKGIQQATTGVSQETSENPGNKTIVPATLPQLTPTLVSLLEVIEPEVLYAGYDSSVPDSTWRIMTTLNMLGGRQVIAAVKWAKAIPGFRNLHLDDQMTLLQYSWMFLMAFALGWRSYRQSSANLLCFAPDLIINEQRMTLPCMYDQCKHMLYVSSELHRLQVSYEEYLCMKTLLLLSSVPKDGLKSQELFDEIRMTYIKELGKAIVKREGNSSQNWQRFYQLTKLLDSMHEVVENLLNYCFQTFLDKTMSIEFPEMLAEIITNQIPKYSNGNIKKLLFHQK", "experiment": "GR-GFP Redistribution (AID 450;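 active means compounds whose dose series gives a full or clear partial fitted curve of increased nuclear translocation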; further: potency means the concentration at half of the fitted maximal effect)", "conditions": "U2OS GR-GFP nuclear translocation, laser cytometry, 2 h"}, "[3]": {"biological_target": "Glucocorticoid receptor (Homo sapiens) (UniProt P04150)", "experiment": "GR-EFC Redistribution (AID 451; calls by dose curve; further: potency means the concentration at half of the fitted maximal effect)", "conditions": "CHO-K1 GR-EFC translocation, beta-gal luminescence, 2 h", "how_it_was_run": "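CHO-K1 cells expressing nuclear EA and GR-ED fragments of b-gal; compounds titrated up to 46 uM final, 2 h at 37 C. GR nuclear translocation read as complemented b-gal luminescence after 1 h RT detection.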"}, "[4]": {"biological_target": "Mitogen-activated protein kinase 10 (Mus musculus) (UniProt Q61831)", "experiment": "JNK3 AlphaScreen Assay (AID 530; active means well fitted curve in either direction with a large enough effect, not every such curve was filed as active;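 further: kinase came from lysate of stimulated human HepG2 cells; signal reports phosphorylation of biotinylated GST-cJun 1-79 at Ser73 with 10 µM ATP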)", "how_it_was_run": "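Activity was read by AlphaScreen after JNK3-containing HepG2 lysate (cytokine pre-activated) phosphorylated biotinylated GST-cJun with 10 uM ATP at room temperature. Phospho-Ser73 cJun antibody with Protein-A acceptor beads provided detection.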"}, "[5]": {"biological_target": "Cytochrome P450 3A4 (Homo sapiens) (UniProt P08684)", "sequence (P08684 whole entry, looked up)": "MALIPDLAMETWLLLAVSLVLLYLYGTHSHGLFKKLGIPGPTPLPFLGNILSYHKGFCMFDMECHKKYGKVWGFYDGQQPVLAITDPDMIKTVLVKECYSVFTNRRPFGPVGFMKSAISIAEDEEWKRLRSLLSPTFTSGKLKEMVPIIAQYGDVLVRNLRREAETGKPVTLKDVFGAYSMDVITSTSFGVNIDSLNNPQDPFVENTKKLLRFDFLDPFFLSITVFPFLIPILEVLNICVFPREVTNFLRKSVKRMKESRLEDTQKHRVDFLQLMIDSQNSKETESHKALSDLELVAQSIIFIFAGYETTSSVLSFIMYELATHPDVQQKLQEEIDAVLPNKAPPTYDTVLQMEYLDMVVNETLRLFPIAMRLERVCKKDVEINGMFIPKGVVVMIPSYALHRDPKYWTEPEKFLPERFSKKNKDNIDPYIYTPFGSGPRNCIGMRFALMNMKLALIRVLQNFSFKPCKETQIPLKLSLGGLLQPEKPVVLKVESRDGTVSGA", "experiment": "qHTS Assay for Activators of Cytochrome P450 3A4 (AID 885); further: nearly all actives have a fitted effect of over 65% in size", "how_it_was_run": "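Luminescent readout of luciferin formed from 25 uM Luciferin-PPXE (KM level) by 20 nM CYP3A4 in 200 mM KPO4, with 60 min NADPH-driven reaction at room temperature after 10 min compound exposure. Ketoconazole (57 uM) defined 100% inhibition.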"}, "[6]": {"biological_target": "Cytochrome P450 2C19 (Homo sapiens) (UniProt P33261)", "sequence (P33261 whole entry, looked up)": "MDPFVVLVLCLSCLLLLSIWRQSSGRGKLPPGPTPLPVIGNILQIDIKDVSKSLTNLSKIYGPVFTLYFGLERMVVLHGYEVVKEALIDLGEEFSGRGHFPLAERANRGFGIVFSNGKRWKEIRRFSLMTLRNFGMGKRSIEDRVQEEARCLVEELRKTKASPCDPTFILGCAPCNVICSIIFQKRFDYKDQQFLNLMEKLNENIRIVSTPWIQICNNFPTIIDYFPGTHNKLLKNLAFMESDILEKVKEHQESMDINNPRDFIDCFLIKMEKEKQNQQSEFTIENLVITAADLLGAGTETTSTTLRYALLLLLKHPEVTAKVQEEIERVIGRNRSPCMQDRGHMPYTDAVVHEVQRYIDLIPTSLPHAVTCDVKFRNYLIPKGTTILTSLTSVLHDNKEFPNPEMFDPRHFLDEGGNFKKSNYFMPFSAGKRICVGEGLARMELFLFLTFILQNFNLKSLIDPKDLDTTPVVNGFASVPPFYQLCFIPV", "experiment": "qHTS Assay for Inhibitors and Substrates of Cytochrome P450 2C19 (AID 899); further: potency means the concentration at half of the fitted maximal effect; nearly all actives have a fitted effect of over 60% in size", "how_it_was_run": "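Signal comes from luciferase acting on luciferin released by CYP2C19-mediated hydroxylation of Luciferin-H EGE, 10uM (KM). Assay mix: 5nM enzyme, 50mM KPO4; 60 min at 37C with NADPH regeneration. Data normalized against 57uM ketoconazole.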"}, "[7]": {"biological_target": "DNA dC->dU-editing enzyme APOBEC-3G (Homo sapiens) (UniProt Q9HC16)", "sequence (Q9HC16 whole entry, looked up)": "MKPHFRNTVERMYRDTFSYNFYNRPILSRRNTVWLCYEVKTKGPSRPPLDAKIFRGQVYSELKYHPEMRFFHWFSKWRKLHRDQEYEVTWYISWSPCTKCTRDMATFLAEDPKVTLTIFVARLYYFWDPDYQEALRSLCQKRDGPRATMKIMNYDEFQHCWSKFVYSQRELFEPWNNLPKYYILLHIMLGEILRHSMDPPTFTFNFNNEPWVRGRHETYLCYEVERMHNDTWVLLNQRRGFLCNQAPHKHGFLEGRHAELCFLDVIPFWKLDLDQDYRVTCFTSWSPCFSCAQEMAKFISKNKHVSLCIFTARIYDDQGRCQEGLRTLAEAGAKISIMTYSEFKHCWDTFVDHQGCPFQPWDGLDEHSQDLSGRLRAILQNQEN", "experiment": "qHTS for inhibitors of Vif-A3G interactions: Validation (AID 588379)", "how_it_was_run": "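Yellow fluorescence (Ex 488, Em 500-530) of Vif-coexpressing HeLa A3G-eYFP cells, scanned by Acumen cytometer, reports blocked A3G degradation. Cells plated at 700/well overnight at 37 deg C before compound addition, then a further overnight compound incubation at 37 deg C.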"}, "[8]": {"test_system": "Zika virus NS2B-NS3 protease", "experiment": "Primary screen GU AMC qHTS for Zika virus inhibitors (AID 1347154); further: nearly all actives have a fitted effect of over 70% in size", "how_it_was_run": "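Unlinked Zika NS2B hydrophilic domain–NS3 protease complex at 25 nM in 10 mM Tris-HCl pH 8.0, 0.01% Tween 20, with an AMC peptide substrate. Fluorescence change (340/450 nm) over 15 min at room temperature, normalized to controls, fitted to 4-parameter Hill.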"}, "[9]": {"experiment": "Counterscreen qHTS for small molecule stabilizers of the endoplasmic reticulum resident proteome: GLuc-NoTag assay (AID 1508627)", "how_it_was_run": "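Counterscreen line: SH-SY5Y-GLuc-NoTag. Seed, 5 h; compound, 19 h; thapsigargin 100 nM, 4 h; 37C/5% CO2. Readout: secreted GLuc luminescence, coelenterazine 0.07x final, no lysis.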"}, "[10]": {"experiment": "Cell Viability qHTS for small molecule stabilizers of the endoplasmic reticulum resident proteome (AID 1508629);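 further: compound exposure about 46 h in total before the viability read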", "conditions": "cell viability counter-screen, 100 nM thapsigargin for final 4 h"}, "[11]": {"biological_target": "Cytochrome P450 2D6 (Homo sapiens) (UniProt P10635)", "sequence (P10635 whole entry, looked up)": "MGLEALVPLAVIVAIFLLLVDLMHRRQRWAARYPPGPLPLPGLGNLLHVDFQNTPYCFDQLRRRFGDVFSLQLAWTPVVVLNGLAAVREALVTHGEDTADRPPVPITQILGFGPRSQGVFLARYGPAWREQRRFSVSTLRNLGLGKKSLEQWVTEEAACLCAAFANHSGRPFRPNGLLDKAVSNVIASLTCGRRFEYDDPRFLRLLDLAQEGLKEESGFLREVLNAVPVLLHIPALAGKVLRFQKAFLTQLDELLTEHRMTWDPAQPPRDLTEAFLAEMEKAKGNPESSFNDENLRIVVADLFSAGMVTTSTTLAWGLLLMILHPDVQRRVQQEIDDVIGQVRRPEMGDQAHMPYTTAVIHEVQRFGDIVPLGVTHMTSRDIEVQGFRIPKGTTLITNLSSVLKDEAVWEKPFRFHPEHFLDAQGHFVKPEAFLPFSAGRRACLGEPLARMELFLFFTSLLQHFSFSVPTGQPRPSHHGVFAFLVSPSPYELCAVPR", "experiment": "qHTS Assay for Inhibitors and Substrates of Cytochrome P450 2D6 (AID 891); further: potency means the concentration at half of the fitted maximal effect; nearly all actives have a fitted effect of over 60% in size", "how_it_was_run": "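Luminescent read-out of luciferin formed by 5 nM human CYP2D6 demethylating 30 uM Luciferin-ME EGE (Km level) over 60 min at room temperature after NADPH regeneration addition. Data normalized to full inhibition by 1.43 uM quinidine.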"}, "[12]": {"biological_target": "Calcium and integrin-binding protein 1 (Homo sapiens) (UniProt Q99828)", "sequence (Q99828 whole entry, looked up)": "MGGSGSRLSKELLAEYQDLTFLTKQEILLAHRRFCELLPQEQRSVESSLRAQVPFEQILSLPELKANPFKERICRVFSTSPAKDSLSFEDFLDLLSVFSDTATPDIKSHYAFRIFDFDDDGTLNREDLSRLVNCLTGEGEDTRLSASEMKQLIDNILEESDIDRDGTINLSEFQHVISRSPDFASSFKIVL", "experiment": "Primary qHTS for Identification of Calcium Integrin Binding Protein 1 (CIB1) Competitor (AID 1508620)", "how_it_was_run": "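Fluorescence polarization competition: GST-tagged CIB1 (1 uM final) preincubated with compound 15 min at room temperature, then FITC-labelled alphaIIb peptide (100 nM final) added. After 15 min at room temperature, polarization read at Ex 480/Em 540.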"}, "[13]": {"experiment": "Primary qHTS for small molecule stabilizers of the endoplasmic reticulum resident proteome: Secreted ER Calcium Modulated Protein (SERCaMP) assay (AID 1508630)", "how_it_was_run": "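The SH-SY5Y reporter protocol was run at 3 concentrations up to 38.3 uM (primary) or 11 concentrations (follow-up): 16 h compound, 100 nM thapsigargin for 4 h, then extracellular luciferase luminescence.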"}, "[14]": {"experiment": "NCATS anti-infectives library activity on HEK293 viability as a counter-qHTS vs the C. elegans viability qHTS (AID 1745854)", "how_it_was_run": "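Counter-screen for cytotoxicity: HEK293, 24 hr, 37C, compounds up to 41.7 uM final (a dilution series, 1:5). Readout CellTiter-Glo luminescence, 10 min RT. Digitonin control, 83.3 uM final.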"}, "[15]": {"biological_target": "Glutathione peroxidase 1 (Homo sapiens) (UniProt P07203)", "sequence (P07203 whole entry, looked up)": "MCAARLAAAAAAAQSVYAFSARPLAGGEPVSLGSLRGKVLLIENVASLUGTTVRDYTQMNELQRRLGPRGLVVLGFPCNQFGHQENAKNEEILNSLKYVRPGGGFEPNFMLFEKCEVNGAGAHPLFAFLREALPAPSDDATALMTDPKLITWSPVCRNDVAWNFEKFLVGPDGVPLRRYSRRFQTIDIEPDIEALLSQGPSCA", "experiment": "Primary qHTS Assay for Inhibitors of Recombinant Selenoprotein Glutathione Peroxidase 1 (GPX1) (AID 1845191); further: nearly all actives have a fitted effect of over 65% in size", "how_it_was_run": "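GR-coupled readout: NADPH consumption tracked by fluorescence, ex 340/em 450 nm, at t=0 and after 15 min at RT. Final mix 10 nM GPX1, 1 mM GSH, 0.5 mM CHP, 0.5 mM NADPH, 100 nM GR, 0.01% BSA, following 30 min enzyme–compound preincubation.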"}, "[16]": {"biological_target": "Phospholipid hydroperoxide glutathione peroxidase GPX4 (Homo sapiens) (UniProt P36969)", "sequence (P36969 whole entry, looked up)": "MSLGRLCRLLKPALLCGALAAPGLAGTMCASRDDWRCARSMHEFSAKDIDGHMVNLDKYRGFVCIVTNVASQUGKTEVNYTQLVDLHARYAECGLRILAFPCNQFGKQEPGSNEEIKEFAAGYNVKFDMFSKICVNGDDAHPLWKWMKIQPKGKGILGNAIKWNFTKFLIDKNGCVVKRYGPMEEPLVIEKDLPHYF", "experiment": "Primary qHTS Assay for Inhibitors of Recombinant Selenoprotein Glutathione Peroxidase 4 (GPX4) (AID 1845192); further: nearly all actives have a fitted effect of over 65% in size", "conditions": "outcome: at 50 µM (top of the series) unless noted", "how_it_was_run": "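Steps: GPX4 plus compound, 30 min RT; add GR/GSH/NADPH master mix; start with cumene hydroperoxide; read 340/450 nm fluorescence at 0 and 15 min. Finals were 200 nM GPX4, 1 mM GSH, 0.5 mM CHP, 0.5 mM NADPH, 100 nM GR.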"}}, "note": "Unmarked numbers belong to inactive results. Results filed as inconclusive are left out. A call without a number means that no potency is given here. Active and inactive are the calls of the source. Unless noted, the call rests on the fitted dose curve; in most records, active means well fitted curve in the direction sought with a large enough effect; inconclusive means small, poorly fitted or top-dose-only effect, or another doubt; inactive means no such curve, though single readings can be large; an effect the other way counts as inactive or inconclusive.", "data": [{"smiles": "CN1CCN(C2=Cc3ccccc3Oc3ccc(Cl)cc32)CC1", "values": [{"measurement": "Potency", "setting": "[1]", "result": "20 µM (active)"}, {"measurement": "Potency", "setting": "[2]", "result": "> 46", "unit": "µM"}, {"measurement": "Potency", "setting": "[3]", "result": "> 46", "unit": "µM"}, {"measurement": "Potency", "setting": "[4]", "result": "inactive"}, {"measurement": "Potency", "setting": "[5]", "result": "inactive"}, {"measurement": "Potency", "setting": "[6]", "result": "3.98 µM (active)"}, {"measurement": "Potency", "setting": "[7]", "result": "inactive"}, {"measurement": "Potency", "setting": "[8]", "result": "inactive"}, {"measurement": "Potency", "setting": "[9]", "result": "inactive"}, {"measurement": "max response", "setting": "[10]", "result": 13.7, "unit": "%"}]}, {"smiles": "COC(=O)c1ccccc1NC(=O)c1ccc(F)cc1", "values": [{"measurement": "Potency", "setting": "[1]", "result": "0.2 µM (active)"}, {"measurement": "Potency", "setting": "[2]", "result": "> 46", "unit": "µM"}, {"measurement": "Potency", "setting": "[3]", "result": "> 46", "unit": "µM"}, {"measurement": "Potency", "setting": "[4]", "result": "inactive"}, {"measurement": "Potency", "setting": "[11]", "result": "5.01 µM (active)"}, {"measurement": "Potency", "setting": "[7]", "result": "inactive"}, {"measurement": "Potency", "setting": "[8]", "result": "inactive"}, {"measurement": "outcome", "setting": "[12]", "result": "inactive"}, {"measurement": "Potency", "setting": "[13]", "result": "inactive"}]}, {"smiles": "CN(C)/C(N)=N/C(=N)N", "values": [{"measurement": "outcome", "setting": "[8]", "result": "inactive"}, {"measurement": "outcome", "setting": "[12]", "result": "inactive"}, {"measurement": "outcome", "setting": "[14]", "result": "inactive"}, {"measurement": "Potency", "setting": "[15]", "result": "inactive"}, {"measurement": "outcome", "setting": "[16]", "result": "inactive [setting not given]"}]}, {"smiles": "CN(C)C1CCc2[nH]c3ccc(NC(=O)c4ccc(F)cc4)cc3c2C1", "note": "(centres undefined)", "values": [{"measurement": "Potency", "setting": "[8]", "result": "inactive"}, {"measurement": "Potency", "setting": "[9]", "result": "inactive"}, {"measurement": "max response", "setting": "[10]", "result": -26.6, "unit": "%"}]}, {"smiles": "c1ncc(CCCC2CCNCC2)[nH]1", "values": [{"measurement": "Potency", "setting": "[8]", "result": "inactive"}, {"measurement": "Potency", "setting": "[9]", "result": "inactive"}]}]}
